# Data published in PubChem BioAssay (EPA / NIEHS).
# Results filed as inconclusive are left out. Calls of active or inactive are those of the source. Rule for the calls: active = hit-call score of the fitted dose curve at least 0.9, where 1 is the maximum; inconclusive = response in the unintended direction; inactive = score below 0.9.
# How the values were obtained:
# [1] = ACEA_AR_agonist_AUC_viability: ACEA Biosciences xCELLigence Real-Time Cell Analysis on Androgen Receptor Agonism for Viability (AID 2283775);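 for AC50: viability read 80 hours after compound addition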
# Method in brief: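 Viability endpoint from xCELLigence impedance in 22Rv1 prostate cells at 80 h. Eight-point series, 100 uM maximum final.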
# [2] = ACEA_AR_antagonist_AUC_viability: ACEA Biosciences xCELLigence Real-Time Cell Analysis on Androgen Receptor Antagonism for Viability (AID 2283776);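 note: 22Rv1 human prostate cancer cells growing on impedance electrode plates; area under impedance growth curve at 80 h after dosing as viability; hits lower the growth signal relative to DMSO meaning cytotoxicity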
# Method in brief: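 Impedance read-out (RT-CES): area under growth curve at 80 h post-dose, loss of signal scored vs DMSO baseline. 22Rv1 cells; 8-pt 1:4 series, top 100 uM final, ≤0.5% DMSO; biological duplicate.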
# [3] = ACEA_ER_AUC_viability: ACEA Biosciences xCELLigence Real-Time Cell Analysis on Estrogen Receptor Agonism for Viability (AID 2283782);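 note: hit means loss of impedance signal meaning reduced cell growth or viability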
# Method in brief: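 Continuous-exposure impedance cell analysis uses T-47D cells in charcoal-stripped serum, eight 1:4 dilutions topping at 100 uM final, biological duplicate. Area under the growth curve at 80 h is fitted against DMSO baseline.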
# [4] = STM_H9_NormalizedViability: Cytotoxicity Assessment at 120 hours in the Stemina devTOX quickPredict H9 human embryonic stem cell (hESC)-based Assay (AID 2283784)
# Method in brief: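 Here, H9 cells received test compound with daily medium renewal. Each plate included methotrexate references (1uM, 5 nM), 0.1% DMSO and media blanks; CellTiter-Fluor RFU was normalized to DMSO.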
# AR (gene 367) = AR (gene 367) (UniProt P10275); assay: ACEA_AR_antagonist_80hr: ACEA Biosciences xCELLigence Real-Time Cell Analysis on Androgen Receptor Antagonism for Proliferation (AID 2283787);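 note: 22Rv1 human prostate cancer cells with growth followed by electrical impedance; hits lower the impedance growth signal relative to DMSO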
# Method in brief: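 Using 22Rv1 cells held in assay medium, we dosed compounds (100 uM maximum final, 1:4 serial, eight points, 0.5% DMSO at top) and recorded cell-electrode impedance; the 80 hr timepoint was analyzed against DMSO.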
# Sequence of AR (gene 367) (P10275 whole entry, looked up): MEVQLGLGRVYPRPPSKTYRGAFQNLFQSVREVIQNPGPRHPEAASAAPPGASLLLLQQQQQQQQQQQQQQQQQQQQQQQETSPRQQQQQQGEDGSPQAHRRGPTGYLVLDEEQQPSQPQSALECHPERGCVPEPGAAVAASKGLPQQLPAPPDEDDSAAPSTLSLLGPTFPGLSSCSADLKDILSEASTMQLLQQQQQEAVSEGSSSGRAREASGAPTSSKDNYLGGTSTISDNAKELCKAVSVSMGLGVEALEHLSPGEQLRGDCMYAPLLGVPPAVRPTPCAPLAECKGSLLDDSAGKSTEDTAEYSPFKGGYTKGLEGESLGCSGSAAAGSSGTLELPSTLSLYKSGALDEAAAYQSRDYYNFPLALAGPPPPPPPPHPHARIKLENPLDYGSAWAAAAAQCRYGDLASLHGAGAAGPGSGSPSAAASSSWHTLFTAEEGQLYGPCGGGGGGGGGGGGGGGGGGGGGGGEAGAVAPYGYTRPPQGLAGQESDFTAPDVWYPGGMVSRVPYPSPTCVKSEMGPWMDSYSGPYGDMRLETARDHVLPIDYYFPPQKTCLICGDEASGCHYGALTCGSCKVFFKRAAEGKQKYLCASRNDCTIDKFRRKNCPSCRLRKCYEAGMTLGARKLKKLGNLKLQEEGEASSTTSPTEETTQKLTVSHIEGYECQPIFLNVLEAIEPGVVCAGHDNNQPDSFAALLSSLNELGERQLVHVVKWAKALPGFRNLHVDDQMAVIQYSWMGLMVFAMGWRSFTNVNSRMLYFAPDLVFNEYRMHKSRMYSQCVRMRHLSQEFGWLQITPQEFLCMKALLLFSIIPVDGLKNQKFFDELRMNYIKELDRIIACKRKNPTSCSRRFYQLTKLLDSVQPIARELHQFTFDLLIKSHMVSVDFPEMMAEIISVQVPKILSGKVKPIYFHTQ
smiles,measurement,setting,value
COC(=O)c1ccc(C(=O)OC)cc1,outcome,[1],inactive
same,outcome,[2],inactive
same,outcome,[3],inactive
same,outcome,[4],inactive
CC(C)N(c1ccccc1)C(C)C,outcome,[1],inactive
same,outcome,[2],inactive
O=C(O)C1=NN(c2ccc(S(=O)(=O)O)cc2)C(=O)C1,AC50,[1],8.67 µM (active)
C=CC(O)CCCCC (centres undefined),outcome,[2],inactive
COC(=O)C(C)Oc1ccc(Oc2ncc(C(F)(F)F)cc2Cl)cc1 (centres undefined),outcome,[2],inactive
same,outcome,[3],inactive
CCCCCCC(C)O (centres undefined),outcome,[2],inactive
CCC(=O)OC(C)(C)C1CC=C(C)CC1 (centres undefined),outcome,[2],inactive
same,outcome,[3],inactive
CCC(C)(CCCC(C)C)OC(C)=O (centres undefined),outcome,[1],inactive
same,outcome,[3],inactive
CCCCCC1CCC(=O)O1 (centres undefined),outcome,[2],inactive
same,outcome,[3],inactive
COc1ccccc1O,outcome,[2],inactive
O=S(=O)(O)c1cc(S(=O)(=O)O)c2c(N=Nc3ccccc3)c(O)ccc2c1,outcome,[2],inactive
COc1ccc2[nH]cc(CCNC(C)=O)c2c1,outcome,[1],inactive
same,outcome,[3],inactive
C1CCCNCC1,outcome,[2],inactive
[Na+],outcome,[2],inactive
C1=COCCC1,outcome,[2],inactive
same,outcome,[3],inactive
NC(N)=S,outcome,[2],inactive
C=CCCCCCCCCC(=O)OCC,outcome,[2],inactive
same,outcome,[3],inactive
CCCc1ccc(O)cc1,outcome,[2],inactive
CC(=O)c1ccc(O)cc1,outcome,[1],inactive
same,outcome,[3],inactive
c1ccc(Cc2ccccc2)cc1,AC50,[2],9.27 µM (active)
same,outcome,[3],inactive
O=c1cc(-c2ccc(O)cc2)oc2cc(O)cc(O)c12,AC50,[2],6.43 µM (active)
O=C(O)CS,outcome,[2],inactive
same,outcome,[3],inactive
CNC(=C[N+](=O)[O-])NCCSCc1ccc(CN(C)C)o1,outcome,[2],inactive
OCC=Cc1ccccc1,outcome,[2],inactive
CC(C)C(=O)c1ccccc1,outcome,[2],inactive
same,outcome,[3],inactive
CCCO[Si](OCCC)(OCCC)OCCC,outcome,[2],inactive
CCCCN(CCCC)CCCCCCN(CCCC)CCCC,outcome,[1],inactive
same,outcome,[3],inactive
CCCCCCCCCCCCOCCOS(=O)(=O)O,outcome,[2],inactive
same,AC50,[3],84.1 µM (active)
CCCC[N+](C)(CCCC)CCCC,outcome,[1],inactive
same,outcome,[3],inactive
CCCCCCCC(=O)N(C)C,outcome,[2],inactive
CC(O)CNCC(C)O (centres undefined),outcome,[2],inactive
CCNC(=S)NCC,outcome,[2],inactive
CCC(C)C1CCCCC1=O (centres undefined),outcome,[2],inactive
same,outcome,[3],inactive
CC(=O)Nc1cc(S(=O)(=O)O)cc2cc(S(=O)(=O)O)c(N=Nc3ccccc3)c(O)c12,outcome,[2],inactive
CCCCOCCOCCO,outcome,[2],inactive
CC(=O)OC(C)(C)C1CC=C(C)CC1 (centres undefined),outcome,[2],inactive
same,AC50,[3],79 µM (active)
CC(=O)C1=C(C)[C@@H]2C[C@@]3(C1)[C@H](C)CC[C@H]3C2(C)C,outcome,[2],inactive
same,AC50,[3],88.1 µM (active)
CC(=O)c1ccc2ccccc2c1,outcome,[2],inactive
CCCCCCCCCCO[C@@H]1O[C@H](CO)[C@@H](O)[C@H](O)[C@H]1O,outcome,[2],inactive
same,AC50,[3],80.3 µM (active)
CCCCOCCOCCOCCO,outcome,[4],inactive
C=C(C)C(=O)OCCC(F)(F)C(F)(F)C(F)(F)C(F)(F)C(F)(F)C(F)(F)C(F)(F)C(F)(F)F,outcome,[3],inactive
OC[C@@H](O)[C@H](O)[C@@H](O)[C@@H](O)CO,outcome,[3],inactive
CC(C)=CCCC(C)=CC(=O)O,outcome,[3],inactive
C=C(C)C(=O)OCCOCCOC(=O)C(=C)C,AC50,[3],21.2 µM (active)
N=C1N=C(N)c2ccccc21,AC50,[3],74 µM (active)
CCO[Si](CCC#N)(OCC)OCC,outcome,[3],inactive
O=C(O)c1cccc(Cl)n1,outcome,[3],inactive
CCC(CC)CO,outcome,[3],inactive
O=C(O)C(F)(F)OC(F)(F)C(F)(F)OC(F)(F)C(F)(F)C(F)(F)C(F)(F)F,outcome,[3],inactive
O=C1CCCCCCCCCCCC(=O)OCCO1,AC50,[3],71.8 µM (active)
CC1=CC[C@@H](C(C)(C)O)CC1,outcome,[3],inactive
OCCCO,outcome,[3],inactive
O=C(Nc1cccc(Cl)c1)OCC#CCCl,AC50,[3],56.3 µM (active)
CCCCCCCCSCc1cc(C)c(O)c(CSCCCCCCCC)c1,outcome,[3],inactive
CC(=O)CCC=C(C)CCC=C(C)C,AC50,[3],63.6 µM (active)
CCCCCCCCOC(=O)c1ccc(O)cc1,AC50,[3],24.7 µM (active)
CC(CO)(CO)[N+](=O)[O-],outcome,[3],inactive
CCCC1CCOC(C)S1 (centres undefined),outcome,[3],inactive
Cc1ccc(C(C)(C)O)cc1,outcome,[3],inactive
CC/C=C\CCCCO,AC50,[3],50 µM (active)
CC(C)C(=O)OCC=Cc1ccccc1,outcome,[3],inactive
CCCCCCCCCCCCOC(C)=O,outcome,[3],inactive
CCC=C(C)C=O,outcome,[3],inactive
CC=CC(=O)C1=C(C)C=CCC1(C)C,outcome,[3],inactive
CC1=CC[C@@H]2C[C@H]1C2(C)C,AC50,[3],18.7 µM (active)
ClCCOCCOCCCl,outcome,[3],inactive
C=COCC1CCC(COC=C)CC1 (centres undefined),outcome,[3],inactive
CCCCC(CC)COC(=O)COc1ccc(Cl)cc1C (centres undefined),outcome,[3],inactive
CC1(C)CC(=O)CC(C)(C)N1,outcome,[3],inactive
CC(C)Cc1ccc(C(C)C(=O)O)cc1 (centres undefined),outcome,[3],inactive
CC(O)COCC(C)O (centres undefined),outcome,[3],inactive
C=C/C(C)=C/C/C=C(\C)CCC=C(C)C,AC50,[3],89.9 µM (active)
NC(N)=NC(N)=NCCc1ccccc1,outcome,[3],inactive
CC1=CC(C)C(C=O)C(C)C1 (centres undefined) (tested in a mixture with another compound),AC50,[3],50 µM (active)
NCCCOCCOCCOCCCN,AC50,[3],86.7 µM (active)
CCOc1ccc(NC(C)=O)cc1,outcome,[3],inactive
CC(=O)N(C)C,outcome,AR (gene 367),inactive
